Among the data in PubChem BioAssay (NCI) are growth values, retold here.

Each structure is given as a SMILES string. This is part of a sample that, as a whole, favours compounds with a hit. Of some 83,000 tested, about 20% had one in any assay.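 Testing used 96-well plates and a 48-hour single-concentration exposure. Example: -40 means 40% of the starting cells died.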 Unmarked numbers belong to inactive results. Activity calls are given as the source filed them. The calls were made as follows: active = growth percent below 10; inactive = the rest.

Test systems include EKVX NSCLC; SN12C renal; UO-31 renal; TK-10 renal; ACHN renal; CAKI-1 renal; A498 renal; CCRF-CEM leukemia; MOLT-4 leukemia; SR leukemia; RPMI-8226 leukemia; OVCAR-8 ovarian; OVCAR-5 ovarian; OVCAR-4 ovarian; SK-OV-3 ovarian; IGROV1 ovarian; OVCAR-3 ovarian; HS 578T breast; NCI/ADR-RES ovarian; SK-MEL-2 melanoma.
What all share (assay): NCI-60 one-dose screen, 48 h (100 = growth as untreated, 0 = no growth, -100 = all killed)
Details in all cases: 10 µM

`Cc1cc(CC(C)CC(C)(C)C)n(O)c(=O)c1` (stereo not drawn) (tested in a mixture with another compound): the growth is 24.2% in the assay with EKVX NSCLC; 13.2% in the assay with SN12C renal; 0% (active) in the assay on UO-31 renal; 75% in the assay with TK-10 renal; 9.73% (active) in the assay with ACHN renal; 34.3% with CAKI-1 renal. In addition, the growth was 62.4% in the assay with A498 renal; 11.4% in the assay on CCRF-CEM leukemia; -6.44% (active) in the assay on MOLT-4 leukemia; 2.72% (active) with SR leukemia; 39.8% with RPMI-8226 leukemia; 20% in the assay on OVCAR-8 ovarian. Also, the growth was 41.4% with OVCAR-5 ovarian; 22.4% with OVCAR-4 ovarian; 57.6% in the assay on SK-OV-3 ovarian; 9.36% (active) with IGROV1 ovarian; 24.2% in the assay on OVCAR-3 ovarian; 62.8% in the assay with HS 578T breast. The growth in the assay on NCI/ADR-RES ovarian was 0.595% (active).
`COc1cc(-c2ccc(N=Nc3ccc4c(S(=O)(=O)O)ccc(N)c4c3O)c(OC)c2)ccc1N=Nc1ccc2c(S(=O)(=O)O)ccc(N)c2c1O`: the growth in the assay with SK-MEL-2 melanoma was 102%; in the assay on SN12C renal, 123%; in the assay with TK-10 renal it was 121%; in the assay on ACHN renal it was 103%; with A498 renal it was 124%; in the assay with CCRF-CEM leukemia, 105%. Further, the growth was 122% in the assay with MOLT-4 leukemia; 146% in the assay with SR leukemia; 115% with RPMI-8226 leukemia; 99.6% in the assay with OVCAR-8 ovarian; 111% with OVCAR-5 ovarian; 98.4% in the assay on OVCAR-4 ovarian. Moreover, the growth in the assay with SK-OV-3 ovarian was 91.4%; in the assay with OVCAR-3 ovarian it was 109%; in the assay with HS 578T breast it was 124%; in the assay with NCI/ADR-RES ovarian, 109%.
As to `CSc1nc(S(C)(=O)=O)nc2[nH]c(=O)[nH]c12`, the growth in the assay with SK-MEL-2 melanoma was 106%; in the assay with SN12C renal, 95.9%; in the assay with TK-10 renal it was 119%; in the assay on ACHN renal, 97.7%; with A498 renal, 118%; with CCRF-CEM leukemia, 117%. The growth was 116% with MOLT-4 leukemia; 123% in the assay on RPMI-8226 leukemia; 108% in the assay on OVCAR-8 ovarian; 96.3% in the assay on OVCAR-5 ovarian; 117% in the assay on OVCAR-4 ovarian; 115% in the assay on SK-OV-3 ovarian. Besides, the growth with OVCAR-3 ovarian was 115%; in the assay with HS 578T breast, 111%; in the assay on NCI/ADR-RES ovarian it was 110%.
With `CCc1cc(Cl)c(OC)c(C(=O)NCC2CCCN2CC)c1O` (stereo not drawn), the growth is 82.4% in the assay with EKVX NSCLC; 92.5% in the assay on SN12C renal; 61.4% in the assay with UO-31 renal; 104% in the assay with TK-10 renal; 88.5% with ACHN renal; 72.2% with CAKI-1 renal. For the same molecule, the growth was 70.1% in the assay with A498 renal; 96% with CCRF-CEM leukemia; 88% in the assay with MOLT-4 leukemia; 81.6% in the assay with SR leukemia; 95.8% in the assay with RPMI-8226 leukemia; 92.5% in the assay with OVCAR-8 ovarian. Also, the growth in the assay on OVCAR-5 ovarian is 88.2%; with OVCAR-4 ovarian, 86.5%; in the assay with SK-OV-3 ovarian, 79.9%; in the assay on IGROV1 ovarian, 98.4%; in the assay with OVCAR-3 ovarian it was 100%; in the assay with HS 578T breast it was 88.7%. For the same molecule, the growth with NCI/ADR-RES ovarian was 94.2%.
Consider `Cc1ccc(C2=NN(c3ccc(S(C)(=O)=O)cc3)C(=O)CC2)cc1`, for which the growth in the assay on SK-MEL-2 melanoma was 6.35% (active); with SN12C renal it was 39.7%; in the assay on UO-31 renal it was 41.1%; with TK-10 renal it was 67%; in the assay on ACHN renal, 54.5%; in the assay on CCRF-CEM leukemia, 14.9%. The growth was 20% in the assay with MOLT-4 leukemia; 4.47% (active) in the assay with SR leukemia; 31.8% in the assay on OVCAR-8 ovarian; 53.1% with OVCAR-5 ovarian; 60.8% in the assay on OVCAR-4 ovarian; 19.9% in the assay on SK-OV-3 ovarian. Moreover, the growth in the assay with IGROV1 ovarian is 59.2%; with OVCAR-3 ovarian it was -14.7% (active); with HS 578T breast, -1.17% (active); in the assay on NCI/ADR-RES ovarian, 6.72% (active).
Regarding `O=C1C=C(Nc2cccc(Br)c2)c2ccccc2C1=O`, the growth in the assay with SK-MEL-2 melanoma was 7.56% (active); in the assay with SN12C renal, 53.6%; in the assay with TK-10 renal it was 89.8%; in the assay on ACHN renal it was 50.8%; with CAKI-1 renal, 78.3%; with A498 renal, 88.6%. Besides, the growth is 81.4% in the assay on CCRF-CEM leukemia; 81% in the assay on MOLT-4 leukemia; 56.8% in the assay on SR leukemia; 63.1% in the assay on RPMI-8226 leukemia; 69.5% in the assay with OVCAR-8 ovarian; 73.1% with OVCAR-5 ovarian. The growth in the assay with OVCAR-4 ovarian was 77.6%; in the assay on SK-OV-3 ovarian it was 25.7%; in the assay with OVCAR-3 ovarian it was 38.9%; in the assay with HS 578T breast it was 38.5%; in the assay on NCI/ADR-RES ovarian, 71.1%.
On to `O=C(CNc1nnc(-c2cccnc2SCc2ccccc2)s1)Nc1nc(Cl)cc(Cl)n1`, for which the growth is 112% with EKVX NSCLC; 103% in the assay on SN12C renal; 77.4% in the assay with UO-31 renal; 125% with TK-10 renal; 119% in the assay on ACHN renal; 102% in the assay with CAKI-1 renal. For the same molecule, the growth with A498 renal is 121%; in the assay on CCRF-CEM leukemia, 102%; in the assay with MOLT-4 leukemia it was 95.4%; in the assay with SR leukemia it was 98.5%; in the assay with RPMI-8226 leukemia it was 108%; with OVCAR-8 ovarian, 118%. The growth in the assay on OVCAR-5 ovarian was 109%; in the assay on OVCAR-4 ovarian it was 103%; with SK-OV-3 ovarian, 99.2%; with IGROV1 ovarian it was 96.6%; in the assay on OVCAR-3 ovarian it was 106%; with HS 578T breast, 130%.
Turning to `c1ccc(CSc2ncccc2-c2nnc(SCCN3CCOCC3)o2)cc1`, the growth was 108% in the assay with EKVX NSCLC; 114% with SN12C renal; 89.4% in the assay on UO-31 renal; 118% in the assay with TK-10 renal; 124% with ACHN renal; 100% in the assay on CAKI-1 renal. Also, the growth was 107% in the assay with A498 renal; 103% in the assay with CCRF-CEM leukemia; 103% with MOLT-4 leukemia; 104% in the assay on SR leukemia; 104% in the assay on RPMI-8226 leukemia; 109% in the assay with OVCAR-8 ovarian. Besides, the growth in the assay with OVCAR-5 ovarian was 119%; in the assay on OVCAR-4 ovarian, 106%; in the assay with SK-OV-3 ovarian, 109%; in the assay with IGROV1 ovarian it was 98.3%; in the assay with OVCAR-3 ovarian it was 120%; with HS 578T breast, 133%. Besides, the growth with NCI/ADR-RES ovarian was 107%.
Regarding `Cc1cn(-c2cccc(NC(=O)c3ccc(C)c(Nc4nccc(-c5cccnc5)n4)c3)c2)cn1`, the growth in the assay on SK-MEL-2 melanoma was 75.8%; in the assay on SN12C renal, -4.51% (active); in the assay with UO-31 renal, -22.6% (active); in the assay with TK-10 renal, -46.3% (active); in the assay with ACHN renal, -31.9% (active); in the assay with CCRF-CEM leukemia, 25%. Further, the growth in the assay with MOLT-4 leukemia was 5.78% (active); in the assay with OVCAR-8 ovarian it was 0.284% (active); with OVCAR-5 ovarian, 41.3%; in the assay on OVCAR-4 ovarian, -58.1% (active); in the assay with SK-OV-3 ovarian, -54.2% (active); with IGROV1 ovarian, -11.7% (active). For the same molecule, the growth with OVCAR-3 ovarian was -33.7% (active); with NCI/ADR-RES ovarian it was 7.25% (active).
